Screens: PubChem, National Center for Advancing Translational Sciences (NCATS)
LmPK inhibitor – inhibitors of Leishmania mexicana pyruvate kinase; Q27686; purified LmPK, Kinase-Glo ATP luminescence, 1 h; Potency, µM (top dose mostly 57.5 µM), for the others: at the top dose activity change, negative = inhibition, most hits filed as inhibitors; 0.37% of 290,000 active; note: potency is the fitted concentration of half-maximal effect; % is set by controls: 0 for no effect and ±100 for the full control effect
Target sequence (Q27686 whole entry, looked up): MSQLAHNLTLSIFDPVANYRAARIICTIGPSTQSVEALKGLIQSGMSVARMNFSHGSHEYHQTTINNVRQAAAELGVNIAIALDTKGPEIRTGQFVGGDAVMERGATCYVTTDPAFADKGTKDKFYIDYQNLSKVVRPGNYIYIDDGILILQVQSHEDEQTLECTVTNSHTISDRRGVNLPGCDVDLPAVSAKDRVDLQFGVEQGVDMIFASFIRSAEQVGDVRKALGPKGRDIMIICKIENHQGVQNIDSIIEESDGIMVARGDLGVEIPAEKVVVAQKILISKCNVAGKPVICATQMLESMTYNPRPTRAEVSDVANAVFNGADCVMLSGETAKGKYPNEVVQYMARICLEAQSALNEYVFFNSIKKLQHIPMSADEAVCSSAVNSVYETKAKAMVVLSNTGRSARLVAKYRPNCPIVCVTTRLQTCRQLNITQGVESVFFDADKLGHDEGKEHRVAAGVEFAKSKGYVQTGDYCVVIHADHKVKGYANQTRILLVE
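Purified LmPK (0.1 nM) converted ADP (0.1 mM) to ATP with PEP (0.5 mM) in imidazole buffer pH 7.2 with KCl and MgCl2, 1 h at room temperature. ATP was read by Kinase-Glo luminescence; data normalized to uninhibited and no-enzyme controls.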
Cycloheximide cs – counter-screen hit for Shiga toxin inhibitors, cycloheximide | cell reporter, cycloheximide protein synthesis inhibition counterscreen | 12% of 300,000 active | max response, % | AID 2314; in the data active = max response mostly above about 13%, no sharp cut-off; inactive = mostly below about 14%; note: read at 38.3 µM for the half of the compounds with a filed dose; 0% is about no effect
NS1 inh – inhibitors of influenza NS1 protein function; Potency, µM (series often up to 46.1 µM), for the others: top-dose activity, positive = more growth; 0.4% of 270,000 active; AID 2326; calls by dose curve; note: potency is the fitted concentration of half-maximal effect; actives are rising curves; nearly all actives have a fitted effect of over 50% in size
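Compounds were scored for reversing the slow growth caused by influenza A NS1 in S. cerevisiae, measured by optical density at 600 nm. Assay medium contained 2% galactose at pH 6.0; NS1-free yeast of the same strain were the positive control.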
TbPYK inhibitor – blocks Trypanosoma brucei pyruvate kinase; Q57TT1; TbPYK enzyme, Kinase-Glo Plus ATP luminescence, 45 min; Potency, µM (doses to about 76.8 µM), for inactives: at the top dose activity, negative = inhibition, actives largely listed as inhibitors; 0.12% of 410,000 active; note: potency is the fitted concentration of half-maximal effect; % is set by controls: 0 for no effect and ±100 for the full control effect; nearly all actives have a fitted effect of over 50% in size
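Glycolytic pyruvate kinase of T. brucei was incubated with substrate, test compound and 130 uM ADP for 45 minutes at room temperature. Luminescent Kinase-Glo Plus signal was measured after 10 minutes.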
SARS PLpro yeast – blocks SARS-CoV papain-like protease in a yeast assay; S. cerevisiae expressing SARS-CoV PLpro, growth rescue; Potency, µM (doses to about 32.9 µM), inactives show at the highest dose activity, positive = growth rescue, usual class: activators; 0.19% of 330,000 active; AID 485353; calls by dose curve; note: potency is the fitted concentration of half-maximal effect; 0% is about no effect; nearly all actives have a fitted effect of over 55% in size
Shiga toxin inh – inhibitors of Shiga toxin in Vero cells; Vero cells, Shiga toxin protein synthesis inhibition reporter; inhibition, % at 38.7 µM; 9.2% of 290,000 active; AID 2315; in the data active = inhibition mostly above about 28%, no sharp cut-off; inactive = mostly below about 43%; note: 0% is about no effect
* marks the source's active call; other numbers are inactive results; u = inconclusive; x = no result given; [ ] = dose if it differs, or a comment. Many of the other results were omitted from the sample, so hits are more common in it than they were. Unless noted, calls come from the whole dose curve; as a rule, active = well fitted curve in the direction sought with a large enough effect; inconclusive = small, poorly fitted or top-dose-only effect, or another doubt; inactive = no such curve, though single readings can be large; an effect the other way counts as inactive or inconclusive.

SMILES	LmPK inhibitor	Cycloheximide cs	NS1 inh	TbPYK inhibitor	SARS PLpro yeast	Shiga toxin inh
O=C(Nc1ccccc1)C1=C[C@@H](C2CC2)C[C@@H](OCc2ccc(CO)cc2)O1	5%	35*	-12%	-2%	-2%	47*
Oc1cccc(-c2c3nc(c(-c4cccc(O)c4)c4ccc([nH]4)c(-c4cccc(O)c4)c4nc(c(-c5cccc(O)c5)c5ccc2[nH]5)CC4)C=C3)c1	x	x	x	-24%	x	x
O=C(N/N=C/c1cccs1)c1[nH]ncc1Br	5%	55*	10%	-18%	-4%	118*
CC(C)N(C(=O)c1cc2c(Cl)nc3ccccc3c2s1)C1CCCCC1	x	x	x	-5%	x	x
Brc1cccc(Nc2nc(-c3cccnc3)cs2)c1	0%	25*	-52%	-3%	-13%	x
Cc1ccnc(N/C=C/C(=O)c2ccc(Br)cc2)c1	-3%	49*	-6%	-16%	-2%	110*
COCCCNC(=S)Nc1ccc(C)cc1[N+](=O)[O-]	-3%	20*	x	3%	-1%	55*
CCC1CCCCN1S(=O)(=O)c1ccc(NC(=O)c2nc(S(C)(=O)=O)ncc2Cl)cc1 (configuration not stated)	8%	-7	5%	-8%	-5%	-20
CCc1ccc(OCCCC(=O)Nc2cccc(C(=O)O)c2)cc1	2%	5	0%	5%	-1%	11
Nc1nc(N2CCN(C(=O)c3ccco3)CC2)nc2ccc(Br)cc12	-5%	25*	x	-9%	0%	50*
CCCc1nc2ccc(C(=O)OC)cn2c1Cc1cccc(F)c1	x	x	x	4%	x	x
CC(=O)c1cccc(NC(=O)c2cccn2-c2nnc(N3CCCCC3)s2)c1	x	x	x	0%[15.4 µM]	x	x
COC(=O)CCSCC(=O)Nc1ccc(C)c(S(=O)(=O)N2CCCCC2)c1	0%	-2	-10%	9%	-2%	12
CC(Oc1ccccc1)C(=O)Nc1ccc(C(=O)OCc2cc(=O)n3ccsc3n2)cc1 (configuration not stated)	x	x	x	-2%	x	x
CC(=O)Nc1ccccc1OCc1nnc(-c2ccc(Cl)cc2)o1	-4%	28*	3%	-4%	-3%	33
COC(=O)Cc1csc(Nc2ccccc2)n1	-2%	31*	-4%	1%	-11%	97*
Cc1ccc(NC(=O)c2c(C)oc3nc(C)nc(N4CCCC4)c23)c(C)c1	x	x	x	-3%	x	x
Cc1ccc(-n2ncc(C(=O)N3CCC(c4ccccc4)C3)c2C2CCN(C(=O)OC(C)(C)C)CC2)cc1 (configuration not stated)	x	x	x	2%	x	x
COc1ccccc1OCCNC(=O)c1cccc(S(=O)(=O)NCc2ccccc2)c1	x	x	x	1%	6%	x
COc1ccc(OC(=O)COc2ccc(C)cc2)cc1	2%	-6	-10%	-14%	-2%	-9
O=C(O)c1cccc2c1-c1ccccc1/C2=N\Nc1ccccc1	5%	50*	-9%	-1%	-3%	116*
CC(C)(C)c1ccc(S(=O)(=O)Nc2ccc(Cc3ccncc3)cc2)cc1	0%	22*	4%	7%	-34%	56
Cc1ccc(C)c(NC(=O)CSc2nccn2Cc2ccco2)c1	0%	24*	5%	1%	2%	54*
CN(CCc1ccccc1)C(=O)c1ccc(NC(=O)Cc2ccc(NC(=O)C3CCN(C(=O)CCc4ccccc4)CC3)cc2)cc1	x	x	x	4%	x	x
Cc1cccc(NC(=O)c2ccc3c(c2)CCN3S(C)(=O)=O)c1C	-1%	18*	11%	-1%	4%	x
SMILES	LmPK inhibitor	Cycloheximide cs	NS1 inh	TbPYK inhibitor	SARS PLpro yeast	Shiga toxin inh
Cc1ccnc(NC(=O)Nc2ccc3c(c2)N(C)C(=O)CS3)c1	0%	83*	u	4%	17%	156*
CC1CCN(C(=O)CSc2nc(-c3ccccc3)no2)CC1	x	x	x	-1%	x	x
Cc1ccc2oc(-c3ccc(NC(=O)c4ccc5c(c4)OCO5)cc3)nc2c1	-2%	37*	5%	1%	7%	58*
CN(CC(=O)Nc1c(Cl)cccc1Cl)CC(=O)N1CCc2ccccc21	x	x	x	-10%	x	x
Cc1ccc(C(=O)N2CCN(c3ccc(NC(=O)c4ccc(Br)o4)cc3)CC2)cc1	1%	-3	19%	-9%	-7%	-24
O=C(Nc1ccccc1)c1cc(-n2cnnc2)ccc1Cl	5%	-1	11%	-7%	10µM*	-14
COC(=O)C(Cc1ccccc1)NC(=O)COc1ccc(C(C)(C)C)cc1 (configuration not stated)	15%	-3	-87%	-25%	-31%	-10
CN(C)Cc1csc(NC(=O)Nc2ccccc2Oc2ccccc2)n1	x	x	x	-2%	x	x
